From PubChem BioAssay AID1860 (The Scripps Research Institute Molecular Screening Center, 2009) come the findings set out here.

This is one part of the list. Values without a mark were called inactive. Active and inactive are the calls of the source. Rule as the data show it: active = inhibition above about 8%; inactive = the rest.

Usually inhibition stands for the drop in the measured response relative to a control, in per cent.

The test concerns VIM-2 metallo-beta-lactamase [Pseudomonas aeruginosa]. Description: P. aeruginosa VIM-2 enzyme inhibition – biochemical, epi-absorbance, HTS, confirmation (AID 1860).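 Also: 0% = enzyme with vehicle and 100% = no enzyme.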 To be noted: purified VIM-2 enzyme, nitrocefin absorbance; at 5.6 µM; active compounds read high.
Turning to `C/C(=N\Nc1ccc(S(N)(=O)=O)cc1[N+](=O)[O-])c1cccs1`, the inhibition was 17.3% (active). `Cc1cc2nc3c(=O)n(Cc4ccccc4)c(=O)[nH]c3nc2cc1N`: the inhibition is 16.6% (active).

For the compound `Cc1nn(C)cc1N1C(=O)c2cccc3c(N)ccc(c23)C1=O`, the inhibition is 35.2% (active). For `CCC(=C/c1sc2ccc3ccccc3c2[n+]1C)/C=C1\Sc2ccc3ccccc3c2N1C` the value was 12% (active); for `Oc1ccc2ccc3cccc[n+]3c2c1`, 30.2% (active); for `CN1C(=O)c2cccc3c(N)ccc(c23)C1=O`, 48.4% (active). For `COc1cc(/C=C2/SC(=S)N(Cc3ccccc3)C2=O)cc(OC)c1O` the value was 13.7% (active); for `NS(=O)(=O)c1ccc(NC(=O)COC(=O)c2c3c(nc4ccccc24)/C(=C\c2ccc4c(c2)OCO4)CCC3)cc1`, -1.18%; for `Nc1c(C(=O)c2cccs2)sc2nsc(SCCN3CCCCC3)c12`, 31.7% (active). For `c1ccc(-c2nccc(-c3ccc(-n4cnc5ccccc54)cc3)n2)nc1` the value was 71.7% (active). Take `NC(=O)c1ccc(NC(=O)COC(=O)c2c3c(nc4ccccc24)/C(=C\c2ccc4c(c2)OCO4)CCC3)cc1`: the inhibition is -0.41%.
